Hits are enriched below; roughly 13% of the tested compounds scored in any of these assays.
Pf growth 96h: P. falciparum growth inhibition at 96 hours; P. falciparum luciferase reporter growth, 96 h; Potency, µM (series often up to 28.7 µM), actives largely listed as inhibitors; 320,000 compounds, 6.9% hits; AID 504834
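Compounds incubated with erythrocytes infected by luciferase-expressing P. falciparum (2% hematocrit, 0.05% parasitemia final) for 96 hours, 37 C in 5% CO2. Growth inhibition scored as decreased luciferase luminescence.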
Pf growth 48h: P. falciparum growth inhibition at 48 hours (one generation); P. falciparum luciferase growth in erythrocytes, 48 h; Potency, µM (titrated, usually from 28.7 µM), usual class: inhibitors; 310,000 compounds, 5.9% hits; AID 504832
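Compounds are pin-transferred into medium, infected erythrocytes (2% hematocrit, 0.1% parasitemia final) are added, and plates sit one parasite generation at 37 C in 5% CO2. Detection reagent is then added and luminescence measured.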
HCV inhibitor: HCV inhibition | AID 651820 | Huh7.5.1 HCVcc-Cre infection, luciferase reporter, 44 h | Potency, µM (titrated, usually from 41.8 µM), most hits filed as inhibitors | 340,000 compounds, 3.4% hits
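Infectious HCV cell culture screen: compound-treated cells (1,000/well, pre-plated 4 h) are infected with HCVcc-Cre at roughly 0.5 moi and grown 44 h. Infection is quantified by luciferase signal after 15 min substrate incubation at room temperature.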
HCMV inh: blocks human cytomegalovirus replication; HFF cells, HCMV-luciferase reporter, 72 h; stronger effect = lower value; activity change, negative = inhibition, % at 57.5 µM; 410,000 compounds, 4.5% hits; AID 1259415; in the data active = activity change below about -60%; inconclusive = no clear call, values can overlap the other calls; inactive = above about -39%
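Screen run at 2 compound doses on HFFs infected with reporter HCMV, MOI 1 PFU/cell. Luciferase activity from cell lysates at 72 h post infection gave inhibition relative to buffer-only and Salinomycin wells.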
Hits are given with their value; . = inactive; ? = inconclusive; / = no result shown. Unless noted, calls come from the whole dose curve; as a rule, active = well fitted inhibition curve with a large enough effect; inconclusive = small, poorly fitted or top-dose-only effect, or another doubt; inactive = no such curve, though single readings can be large or run the other way.

SMILES	Pf growth 96h	Pf growth 48h	HCV inhibitor	HCMV inh
Cc1cc(OCC(=O)NC2CC2)c2c(C)c(C)c(=O)oc2c1	.	.	.	.
Cc1ccccc1CN1CCN(CC(=O)NCCCN2CCN(c3ccc(F)cc3)CC2)C1=O	.	?	10µM	.
COc1ccc2cc3cc(C(=O)Nc4ccccc4N4CCN(C)CC4)oc3nc2c1	?	?	10µM	.
CCOc1ccc(NC(=O)C2CCC(CNc3c(N4CCCCC4)c(=O)c3=O)CC2)cc1 (stereo unspecified)	5.9µM	6.6µM	.	.
COc1ccccc1NC(=S)NNC(=O)c1nn(C)c(C)c1Cl	.	/	.	.
O=C(CSc1nc2c(c(=O)[nH]1)CCCC2)Nc1ccccc1C(F)(F)F	/	/	/	.
N#Cc1ccc(NC(=O)CSc2nc3[nH]c(=O)cc(O)c3s2)cc1	1.5µM	?	.	-92
CCOc1cccc(C2Oc3nc(SC)nnc3-c3ccccc3N2C(C)=O)c1OC (stereo unspecified)	/	/	/	.
Cc1ccc2c(c1)c1c3n2CCN(CCC(=O)O)C3CCC1 (stereo unspecified)	.	.	.	.
CC(=NNC(=S)N1CCC1)c1ccccn1	/	/	1.3µM	-101
Cc1cc(OCC(=O)Nc2ccncc2)cc(C)c1Cl	.	.	13µM	-64
Cc1ccc2c(c1)c1c3n2CCCN(Cc2ccccc2)C3CCC1 (stereo unspecified)	/	0.93µM	?	.
Cc1cc(NCc2ccccn2)n2ncc(-c3ccc(Cl)cc3)c2n1	.	.	?	.
COC(=O)CCSc1nc2sc3c(c2c(=O)n1Cc1ccccc1)CCC(C(C)(C)C)C3 (stereo unspecified)	/	/	/	.
N#C/C(=C\c1cn(-c2ccccc2)nc1-c1ccccc1)S(=O)(=O)c1ccccc1	?	.	.	.
COc1ccc(CNC(=O)Cn2nc(C)c3nn(-c4ccc(Cl)cc4)c(C)c3c2=O)cc1	/	/	/	.
Cc1nn(Cc2ccc(Cl)cc2)c(C)c1NC(=O)Cn1nc([N+](=O)[O-])c(Cl)c1C	?	.	3.16µM	.
CCCOc1ccc(CNC(=O)c2cc3ccccn3n2)cc1	/	/	/	.
CCCNC(=O)c1c(C)cc(=O)oc1C	6.57µM	.	.	.
COC(=O)CN(C)C(=O)c1ccccc1OC1CCN(S(C)(=O)=O)CC1	13µM	.	.	.
CC1OC(CC(=O)O)CC2=C1C(=O)c1c(O)cccc1C2=O (stereo unspecified)	/	/	0.56µM	.
CCOC(=O)c1c(CN(CC)CC)n(C)c2cc(Br)c(O)cc12	?	?	.	.
NC(=S)NC(=O)/C=C/c1ccccc1	2.08µM	.	?	-67.1
CCOc1ccc2nc3cc(NCc4ccc(OC)cc4)ccc3c(N)c2c1	2.62µM	2.33µM	?	/
Cc1ccc2c(c1)nnn2C1CCN(CC(=O)N2c3ccccc3CC2C)CC1 (stereo unspecified)	.	?	.	-76.1
SMILES	Pf growth 96h	Pf growth 48h	HCV inhibitor	HCMV inh
C/C(=N\N=C1\NC(=O)C(CC(=O)O)S1)c1ccccn1 (stereo unspecified)	1.17µM	10.4µM	.	.
Cc1ncc(CN2CCCC(C(=O)c3cccc(Cl)c3)C2)s1 (stereo unspecified)	.	.	.	.
COc1ccc(C(CNC(=O)c2cccc(S(=O)(=O)Nc3ccccc3OC)c2)N2CCOCC2)cc1 (stereo unspecified)	?	?	.	.
Cc1nn2c(NCc3ccccn3)cc(C(C)C)nc2c1-c1ccccc1	1.65µM	1.65µM	3.98µM	-97.7
CCN(CC)CCCNC(=O)C1CCN(S(C)(=O)=O)CC1	/	/	/	.
Cn1c(/C=C/c2cccc(Br)c2)nc2ccccc2c1=O	?	?	.	-72
CCn1c(C)cc(/C=C2/NC(=O)N(Cc3ccccc3F)C2=O)c1C	9.3µM	12µM	?	.
CC(=O)OCc1nc2sc(C)c(C)c2c(=O)[nH]1	?	.	.	.
COc1cc(OC)cc(C(=O)Nc2ccc(S(=O)(=O)N3CCCCC3c3cccnc3)cc2)c1 (stereo unspecified)	/	/	/	-68
O=C(/C=C/c1ccccc1)Nn1cnnc1	14.7µM	.	.	.
Cc1cccc(NC(=O)Cn2c(=O)n(CCCCCC(=O)NCc3ccc4c(c3)OCO4)c(=O)c3sccc32)c1	/	/	/	.

Screening results deposited in PubChem BioAssay by National Center for Advancing Translational Sciences (NCATS).
